Source: PubChem BioAssay AID1259336 (Sattelle Laboratory, UCL Respiratory, Division of Medicine, …, 2017)
Activity calls are given as the source filed them. Rule as the data show it: active = log2 fold change growth below about -1.8; inactive = the rest.

experiment: anthelmintic activity against nematode growth – whole organism, log2 fold change (AID 1259336);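 also: growth scored by imaging after five days at 20 °C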; details: C. elegans growth, anthelmintic screen; hits give low values

log2 fold change growth, inactive:
O=C(OCc1ccccc1)N1CCC(c2cc(-c3ccncc3)c(-c3ccc(F)cc3)[nH]2)CC1 -0.374
CNC(=O)[C@@H]1Cc2c([nH]c3cc(Cl)ccc23)C2(CCN(CCc3ccccc3)CC2)N1 0.551
COc1ccccc1OCCCCn1c(C2CC2)nc2ccccc21 0.559
Cc1ccc2[nH]c([C@H]3CCCNC3)c(-c3ccncc3)c2c1 0.649
COc1ccc(-c2nnc3ccc(-c4cccc(C(C)C)c4)cn23)cc1OC -0.151
Cc1ccc2[nH]c3c(NCCN(C)C)ncnc3c2c1 0.351
O=C(NC1CC1)c1ccc(CSCc2ccccc2Cl)o1 0.276
N=C(N)c1ccc(OCCCCCOc2ccc(C(=N)N)cc2)cc1 0.291
CS(=O)(=O)c1cccc(-c2cnc3[nH]cc(-c4ccc(CCC(=O)O)cc4)c3c2)c1 0.172
Cc1cccc(NC(=O)c2cc(S(=O)(=O)N(C)c3ccc(F)cc3)ccc2Cl)n1 -0.21
CCc1nc2ccc(C(=O)NCc3ccc4c(c3)OCO4)cn2c1N(C)Cc1cccs1 -0.917
FC(F)(F)c1cccc(-c2nc3c(NCc4ccncc4)nccc3[nH]2)c1 0.0714
O=C(N[C@H]1CCN(c2ccnc3ccccc23)C1)c1cccc(C(F)(F)F)c1 0.541
N#Cc1ccc(-c2cnc(N)c(-c3ccc(C(N)=O)cc3)n2)cc1 -0.619
NCCC(O)C(=O)N[C@@H]1C[C@H](N)[C@@H](OC2O[C@H](CN)[C@@H](O)[C@H](O)[C@H]2O)[C@H](O)C1OC1O[C@H](CO)[C@@H](O)[C@H](N)[C@H]1O (stereo partly drawn) 0.334
CCc1nc2ccc(Cl)cn2c1C(=O)NCc1ccc(N2CCC(c3ccc(OC(F)(F)F)cc3)CC2)cc1 -0.0431
Cc1ccc(S(=O)(=O)Nc2ccc(CN3CCN(C(=O)c4cccc(C#N)c4)CC3)cc2)cc1 0.152
O=C(Nc1n[nH]c(=S)s1)c1cc(Br)ccc1Cl 0.172
CC1CC1C(=O)NC1CCN(CC2(c3ccccc3)CCCCC2)CC1 (stereo not drawn) 0.347
CCCCc1ccc(NC(=O)Nc2ccc(O[C@H]3CCCC[C@@H]3N(C)c3ccccc3)c(F)c2)cc1 -0.0752
Cc1ccc(-c2cc(C(=O)Nc3cccnc3)c3cc(Br)ccc3n2)cc1 -0.0922
CC(=O)N(CCN(C(=O)c1ccc(F)cc1)c1ccccc1)c1ccccc1 0.382
O[C@@H](c1cc(C(F)(F)F)nc2c(C(F)(F)F)cccc12)[C@H]1CCCCN1 -0.189
CCn1ncc2c(NC3CCOCC3)c(CNC(=O)c3ccnn3C)c(C)nc21 -0.407
c1cncc(NCc2ccc(-c3cc4ccncc4cc3OC3CCNCC3)s2)c1 0.376
O=C(c1n[nH]c2c1CCCC2)N1CCN(Cc2ccc3c(c2)OCO3)CC1 0.387
O=C(c1ccc(NCCO)cc1)C1C[C@H]1c1ccc(Cl)cc1 (stereo partly drawn) -0.319
CS(=O)(=O)c1ccccc1C(=O)N(Cc1ccccc1)c1ccccc1 -0.293
Cc1ccc(NC(=O)C[C@H]2COc3ccccc3O2)cc1Cl -0.476
O=C(CCC1CCCCC1)Nc1cccc(-c2nnc(-c3ccco3)o2)c1 0.147
Cc1cc2ccccc2n1CC(=O)N1C[C@@H](C(=O)N2CCCCC2)Oc2ccccc21 0.0798
Cc1ccc(NC(=O)c2cc(S(=O)(=O)NC(C)(C)C)ccc2C)nc1 0.26
Cc1ncc(-c2ccnc(Nc3ccc(S(C)(=O)=O)cc3)n2)n1C(C)C 0.268
C[C@H]1COc2c(N3CCN(C)CC3)c(F)cc3c(=O)c(C(=O)O)cn1c23 0.473
CN(C(=O)c1cc2c(-c3cncnc3)cccc2[nH]1)c1ccccc1 -0.492
CCOc1ccc2cc(-c3nn(C(C)(C)C)c(N)c3C(N)=O)cnc2c1 -0.647
CS(=O)(=O)c1ccc(C(=O)N(C[C@H]2CCCO2)c2nc3ccccc3s2)cc1[N+](=O)[O-] 0.211

log2 fold change growth, active:
O=C(Nc1nc(-c2ccccn2)cs1)C1CC1c1ccccc1F (stereo not drawn) -2.09
